Measurements taken from publication PMC11006913.
Where a chain is given by its changes, count along the chain named.

Each sequence was assayed against T1, PAX4 (Homo sapiens, UniProt O43316 9-242, R200Q) (assay: PBM; 200 nM protein, PBS). Settings: dsDNA, one strand shown.
T1 sequence: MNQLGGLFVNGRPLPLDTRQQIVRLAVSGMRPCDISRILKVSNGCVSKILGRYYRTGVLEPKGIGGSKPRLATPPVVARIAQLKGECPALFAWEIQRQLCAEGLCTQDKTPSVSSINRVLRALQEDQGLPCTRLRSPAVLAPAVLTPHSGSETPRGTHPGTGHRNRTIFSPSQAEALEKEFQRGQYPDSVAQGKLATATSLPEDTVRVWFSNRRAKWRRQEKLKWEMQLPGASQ

Sequence | binding signal
ACGAATTA | 11.7 upbm affinity estimate (log intensity, higher = more binding, comparable within an allelic series)
CTGAGCGC | 9.31 upbm affinity estimate (log intensity, higher = more binding, comparable within an allelic series)
ATACATAT | 10.8 upbm affinity estimate (log intensity, higher = more binding, comparable within an allelic series)

What follows are sequences tested against T2, PAX4 (Homo sapiens, UniProt O43316 9-242, F177V) (assay: PBM; 200 nM protein, PBS). Settings: dsDNA, one strand shown.
T2 sequence: T1 sequence with F169V, Q192R

Sequence | binding signal
CGCGCGCC | 9.21 upbm affinity estimate (log intensity, higher = more binding, comparable within an allelic series)
CTAATTCA | 10.5 upbm affinity estimate (log intensity, higher = more binding, comparable within an allelic series)
ATTACCCG | 9.93 upbm affinity estimate (log intensity, higher = more binding, comparable within an allelic series)
CTCGCCTC | 9.31 upbm affinity estimate (log intensity, higher = more binding, comparable within an allelic series)
CCGAAGCC | 9.17 upbm affinity estimate (log intensity, higher = more binding, comparable within an allelic series)
AAATTAAG | 10.4 upbm affinity estimate (log intensity, higher = more binding, comparable within an allelic series)
TGGGCCCA | 9.2 upbm affinity estimate (log intensity, higher = more binding, comparable within an allelic series)
CCAGCGCC | 9.31 upbm affinity estimate (log intensity, higher = more binding, comparable within an allelic series)
GAATTAAC | 10.4 upbm affinity estimate (log intensity, higher = more binding, comparable within an allelic series)
CGTATTAA | 10.5 upbm affinity estimate (log intensity, higher = more binding, comparable within an allelic series)
CGCCCGGC | 8.97 upbm affinity estimate (log intensity, higher = more binding, comparable within an allelic series)
GGAAGCCC | 9.32 upbm affinity estimate (log intensity, higher = more binding, comparable within an allelic series)
GCGAATTA | 10.3 upbm affinity estimate (log intensity, higher = more binding, comparable within an allelic series)
GGGCGCGA | 9.01 upbm affinity estimate (log intensity, higher = more binding, comparable within an allelic series)
ATAATTTA | 10.8 upbm affinity estimate (log intensity, higher = more binding, comparable within an allelic series)
AATGCGAT | 10.2 upbm affinity estimate (log intensity, higher = more binding, comparable within an allelic series)

Sequence | binding signal
AAGCGCTT | 9.61 upbm affinity estimate (log intensity, higher = more binding, comparable within an allelic series)
CGGGCCAC | 9.28 upbm affinity estimate (log intensity, higher = more binding, comparable within an allelic series)
CGGCCGGC | 9.01 upbm affinity estimate (log intensity, higher = more binding, comparable within an allelic series)
CTTCGTTC | 9.56 upbm affinity estimate (log intensity, higher = more binding, comparable within an allelic series)
CGTATTAG | 10.6 upbm affinity estimate (log intensity, higher = more binding, comparable within an allelic series)
ATTTAGAG | 10.1 upbm affinity estimate (log intensity, higher = more binding, comparable within an allelic series)
AGCTGCCG | 9.27 upbm affinity estimate (log intensity, higher = more binding, comparable within an allelic series)
ACCGGGGC | 9.11 upbm affinity estimate (log intensity, higher = more binding, comparable within an allelic series)
AGTGTTAG | 9.92 upbm affinity estimate (log intensity, higher = more binding, comparable within an allelic series)
ATGAATTA | 10.7 upbm affinity estimate (log intensity, higher = more binding, comparable within an allelic series)
CCCGCGCG | 9.01 upbm affinity estimate (log intensity, higher = more binding, comparable within an allelic series)
TAACTCAA | 10.1 upbm affinity estimate (log intensity, higher = more binding, comparable within an allelic series)
ACGAATTA | 10.3 upbm affinity estimate (log intensity, higher = more binding, comparable within an allelic series)
CTGAGCGC | 9.15 upbm affinity estimate (log intensity, higher = more binding, comparable within an allelic series)
GGAAAATA | 10.1 upbm affinity estimate (log intensity, higher = more binding, comparable within an allelic series)
ATACATAT | 10.6 upbm affinity estimate (log intensity, higher = more binding, comparable within an allelic series)

What follows are sequences tested against T3, PAX4 (Homo sapiens, UniProt O43316 9-242, F177Y) (assay: PBM; 200 nM protein, PBS). Settings: dsDNA, one strand shown.
T3 sequence: T1 sequence with F169Y, Q192R

Sequence | binding signal
TATTTTAA | 10.6 upbm affinity estimate (log intensity, higher = more binding, comparable within an allelic series)
CGCGCGCC | 9.31 upbm affinity estimate (log intensity, higher = more binding, comparable within an allelic series)
CTAATTCA | 11 upbm affinity estimate (log intensity, higher = more binding, comparable within an allelic series)
ATTACCCG | 9.92 upbm affinity estimate (log intensity, higher = more binding, comparable within an allelic series)
CTCGCCTC | 9.3 upbm affinity estimate (log intensity, higher = more binding, comparable within an allelic series)
CCGAAGCC | 9.2 upbm affinity estimate (log intensity, higher = more binding, comparable within an allelic series)
AAATTAAG | 10.8 upbm affinity estimate (log intensity, higher = more binding, comparable within an allelic series)
TGGGCCCA | 9.37 upbm affinity estimate (log intensity, higher = more binding, comparable within an allelic series)
CCAGCGCC | 9.23 upbm affinity estimate (log intensity, higher = more binding, comparable within an allelic series)
GAATTAAC | 11 upbm affinity estimate (log intensity, higher = more binding, comparable within an allelic series)
CGTATTAA | 11 upbm affinity estimate (log intensity, higher = more binding, comparable within an allelic series)
CGCCCGGC | 9.01 upbm affinity estimate (log intensity, higher = more binding, comparable within an allelic series)
GGAAGCCC | 9.3 upbm affinity estimate (log intensity, higher = more binding, comparable within an allelic series)
GCGAATTA | 10.8 upbm affinity estimate (log intensity, higher = more binding, comparable within an allelic series)
GGGCGCGA | 9.02 upbm affinity estimate (log intensity, higher = more binding, comparable within an allelic series)
ATAATTTA | 11 upbm affinity estimate (log intensity, higher = more binding, comparable within an allelic series)
AAGCGCTT | 9.5 upbm affinity estimate (log intensity, higher = more binding, comparable within an allelic series)

Sequence | binding signal
CGGGCCAC | 9.41 upbm affinity estimate (log intensity, higher = more binding, comparable within an allelic series)
CGGCCGGC | 9 upbm affinity estimate (log intensity, higher = more binding, comparable within an allelic series)
CTTCGTTC | 9.5 upbm affinity estimate (log intensity, higher = more binding, comparable within an allelic series)
CGTATTAG | 11.1 upbm affinity estimate (log intensity, higher = more binding, comparable within an allelic series)
ATTTAGAG | 10.2 upbm affinity estimate (log intensity, higher = more binding, comparable within an allelic series)
AGCTGCCG | 9.2 upbm affinity estimate (log intensity, higher = more binding, comparable within an allelic series)
ATAATGCG | 10.9 upbm affinity estimate (log intensity, higher = more binding, comparable within an allelic series)
ACCGGGGC | 9.09 upbm affinity estimate (log intensity, higher = more binding, comparable within an allelic series)
AGTGTTAG | 10 upbm affinity estimate (log intensity, higher = more binding, comparable within an allelic series)
ACGTATTA | 11 upbm affinity estimate (log intensity, higher = more binding, comparable within an allelic series)
ATGAATTA | 11.2 upbm affinity estimate (log intensity, higher = more binding, comparable within an allelic series)
CCCGCGCG | 9.06 upbm affinity estimate (log intensity, higher = more binding, comparable within an allelic series)
ACGAATTA | 11 upbm affinity estimate (log intensity, higher = more binding, comparable within an allelic series)
CTGAGCGC | 9.2 upbm affinity estimate (log intensity, higher = more binding, comparable within an allelic series)
GGAAAATA | 10.1 upbm affinity estimate (log intensity, higher = more binding, comparable within an allelic series)
ATACATAT | 10.6 upbm affinity estimate (log intensity, higher = more binding, comparable within an allelic series)

The sequences below were run against T4, PAX4 (Homo sapiens, UniProt O43316 9-242, R227W) (assay: PBM; 200 nM protein, PBS). Settings: dsDNA, one strand shown.
T4 sequence: T1 sequence with Q192R, R219W

Sequence | binding signal
TATTTTAA | 10.6 upbm affinity estimate (log intensity, higher = more binding, comparable within an allelic series)
CGCGCGCC | 9.28 upbm affinity estimate (log intensity, higher = more binding, comparable within an allelic series)
CTAATTCA | 11 upbm affinity estimate (log intensity, higher = more binding, comparable within an allelic series)
ATTACCCG | 10.1 upbm affinity estimate (log intensity, higher = more binding, comparable within an allelic series)
CTCGCCTC | 9.28 upbm affinity estimate (log intensity, higher = more binding, comparable within an allelic series)
CCGAAGCC | 9.18 upbm affinity estimate (log intensity, higher = more binding, comparable within an allelic series)
AAATTAAG | 10.8 upbm affinity estimate (log intensity, higher = more binding, comparable within an allelic series)
TGGGCCCA | 9.35 upbm affinity estimate (log intensity, higher = more binding, comparable within an allelic series)
CCAGCGCC | 9.33 upbm affinity estimate (log intensity, higher = more binding, comparable within an allelic series)
TAGTATAA | 10.5 upbm affinity estimate (log intensity, higher = more binding, comparable within an allelic series)
GAATTAAC | 10.8 upbm affinity estimate (log intensity, higher = more binding, comparable within an allelic series)
CGTATTAA | 11 upbm affinity estimate (log intensity, higher = more binding, comparable within an allelic series)
CGCCCGGC | 9.06 upbm affinity estimate (log intensity, higher = more binding, comparable within an allelic series)
GGAAGCCC | 9.35 upbm affinity estimate (log intensity, higher = more binding, comparable within an allelic series)
GCGAATTA | 10.8 upbm affinity estimate (log intensity, higher = more binding, comparable within an allelic series)
GGGCGCGA | 9.14 upbm affinity estimate (log intensity, higher = more binding, comparable within an allelic series)
ATAATTTA | 11 upbm affinity estimate (log intensity, higher = more binding, comparable within an allelic series)

Sequence | binding signal
AAGCGCTT | 9.68 upbm affinity estimate (log intensity, higher = more binding, comparable within an allelic series)
CGGGCCAC | 9.3 upbm affinity estimate (log intensity, higher = more binding, comparable within an allelic series)
CGGCCGGC | 9.07 upbm affinity estimate (log intensity, higher = more binding, comparable within an allelic series)
CTTCGTTC | 9.58 upbm affinity estimate (log intensity, higher = more binding, comparable within an allelic series)
CGTATTAG | 11.1 upbm affinity estimate (log intensity, higher = more binding, comparable within an allelic series)
ATTTAGAG | 10.2 upbm affinity estimate (log intensity, higher = more binding, comparable within an allelic series)
AGCTGCCG | 9.31 upbm affinity estimate (log intensity, higher = more binding, comparable within an allelic series)
ATAATGCG | 10.9 upbm affinity estimate (log intensity, higher = more binding, comparable within an allelic series)
ACCGGGGC | 9.2 upbm affinity estimate (log intensity, higher = more binding, comparable within an allelic series)
AGTGTTAG | 10.1 upbm affinity estimate (log intensity, higher = more binding, comparable within an allelic series)
ACGTATTA | 11.1 upbm affinity estimate (log intensity, higher = more binding, comparable within an allelic series)
ATGAATTA | 11 upbm affinity estimate (log intensity, higher = more binding, comparable within an allelic series)
CCCGCGCG | 9.19 upbm affinity estimate (log intensity, higher = more binding, comparable within an allelic series)
ACGAATTA | 10.8 upbm affinity estimate (log intensity, higher = more binding, comparable within an allelic series)
CTGAGCGC | 9.27 upbm affinity estimate (log intensity, higher = more binding, comparable within an allelic series)
ATACATAT | 10.6 upbm affinity estimate (log intensity, higher = more binding, comparable within an allelic series)
